# Experimental data as given in PubChem BioAssay (NCI).
# About 83,000 compounds went through this panel and 20% of them were active in at least one assay; those are over-represented in the sample as a whole.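 Treatment: one concentration, 48 hours, 96-well format. Scoring: percent growth, with anything below 10 considered active.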 Active and inactive are the calls of the source.
# System: NCI/ADR-RES ovarian
# Assay: NCI-60 one-dose screen, 48 h (100 = growth as untreated, 0 = no growth, -100 = all killed)
# Conditions: 10 µM unless noted
row,Compound,growth
1,Cc1ccc(-c2nc([P+](c3ccccc3)(c3ccccc3)c3ccccc3)c(N3CCOCC3)o2)cc1,86% (inactive)
2,Cc1cc(N2CCCCC2)nc(N(CCNc2ccnc3cc(Cl)ccc23)Cc2ccco2)n1,10.5% (inactive)
3,Cc1cc(C)c(NC(=O)c2sc3nc4c(cc3c2N)CCCC4)c(C)c1,18.4% (inactive)
4,CCNCCCn1c2c(c3ccc([N+](=O)[O-])cc3c1=O)C(=O)c1cc(OC)cnc1-2,-40.2% (active)
5,CCCC(=O)N1CCCCC1CC (stereo not drawn),115% (inactive)
6,C#CCn1c(C)cc(C)c(C#N)c1=O,106% (inactive)
7,Cc1cc2nc3c4cc([N+](=O)[O-])cc([N+](=O)[O-])c4n(CCN(C)C)c3nc2cc1C,57.8% (inactive)
8,Cn1c(/C(C#N)=C/c2ccc3ccccc3c2)cc2ccccc21,-18.4% (active)
9,CC(=O)O[C@H]1CC[C@]2(C)[C@H]3C(=O)C=C4[C@@H]5C[C@](C)(C(=O)N6CCCNCC6)CC[C@]5(C)CC[C@@]4(C)[C@]3(C)CC[C@H]2C1(C)C,-41.6% (active)
10,Cc1cc(N(CCNc2ccnc3cc(Cl)ccc23)Cc2ccco2)nc(Cl)n1,-4.64% (active)
11,COc1ccc2c(c1)c(-c1nc(-c3cn(C)c4ncccc34)cs1)cn2CCCN1CCCCC1,69.5% (inactive)
12,NC(Cc1ccc(O)cc1)C(=O)N/N=C/c1ccccc1O (stereo not drawn),102% (inactive)
13,CC(=O)NC1=C(C#N)C(c2ccccc2Cl)c2c(ccc3ccccc23)O1 (stereo not drawn),33.8% (inactive)
14,COC(=O)[C@]12CC[C@@H](C)[C@H](C)[C@@H]1C1=CC[C@@H]3[C@@]4(C)C=C(O)C(=O)C(C)=C4CC[C@@]3(C)[C@]1(C)CC2,38.8% (inactive)
15,N#Cc1c(-c2ccc(O)cc2)c2c(N)nn(-c3ccccc3)c2[nH]c1=O,102% (inactive)
16,CCN(CC)CCCCCNc1cc(OC(=O)c2ccccc2)cc2cccnc12,99.3% (inactive)
17,Clc1ccc(Cn2cc(-c3nc4ccc(Br)nc4n3Cc3ccc(Cl)cc3)c3cccnc32)cc1,90.8% (inactive)
18,Cn1c2c(Cl)c(Cl)ccc2c2c(C#N)c[nH]c(=O)c21,103% (inactive)
19,COc1ccc(C(=O)/C=C/c2cc(-c3cc(OC)c(OC)c(OC)c3)n[nH]2)cc1OC,15% (inactive)

row,Compound,growth
1,COC1=C(Br)C(=O)C(OC)=C(Br)C1=O,104% (inactive)
2,CN(C)c1ccc(N)c2ccccc12,77.2% (inactive)
3,Cc1cc(C=O)c(C)c2c1[nH]c1ccccc12,94.2% (inactive)
4,N#CC1=C(N)Oc2c(sc3c(F)cccc23)C1c1ccc(Cl)cc1 (stereo not drawn),14.4% (inactive)
5,COc1ccc(C2C(C#N)=C(N)Oc3c2sc2c(F)cccc32)cc1 (stereo not drawn),6.69% (active)
6,C=COCCCCCCCCCCCCCCCCCC,98.9% (inactive)
7,O=C1C=Cc2ncccc2C1=O,84% (inactive)
8,O=C1c2ccccc2C(=Cc2ccccc2)c2ccccc21,-64.4% (active)
9,CN(C)c1ccc(C(=O)c2ccc(N(C)C)c(N)c2)cc1N,-14% (active)
10,O=C1c2cccc3cccc(c23)C(=O)N1CC#Cc1ccc2c3c(cccc13)C(=O)N(CCN1CCNCC1)C2=O,102% (inactive)
11,C=C1CC[C@@H](C(=O)OC)Cc2nc(C)ccc21,98.5% (inactive)
12,N#C/C(=C\c1ccc(-c2ccccc2)o1)c1nc(-c2ccco2)cs1,95.5% (inactive)
13,O=C(/C=C\c1ccc2c(c1)OCO2)/C=C/c1ccc2c(c1)OCO2,92.1% (inactive)
14,Cc1ccc(-c2nc3ccc(Cl)cc3c(=O)n2N2C(=O)CSC2c2ccccc2Cl)cc1 (stereo not drawn),70.6% (inactive)
15,CC(=O)OC[C@]12CC[C@@H](/C(C)=N/O)[C@@H]1[C@H]1CC[C@@H]3[C@@]4(C)CCCNC(C)(C)[C@@H]4CC[C@@]3(C)[C@]1(C)CC2,77.4% (inactive)
16,C=C1C(=O)O[C@H]2[C@H]1CC/C(COC(=O)NCc1c[nH]c3ccccc13)=C\CC[C@@]1(C)O[C@@H]21,78.8% (inactive)
17,O=C1c2cccc3cccc(c23)C(=O)N1CC#Cc1ccc2c3c(cccc13)C(=O)N(CCO)C2=O,91.7% (inactive)
18,Cc1cc(N2CCOCC2)nc(N(CCCNc2ccnc3cc(Cl)ccc23)Cc2ccco2)n1,12.1% (inactive)
19,Cn1c2ccccc2c2c3c(c4c5cccnc5[nH]c4c21)C(=O)N(O)C3=O,57.2% (inactive)
